ChEMBL document CHEMBL3433997, “St. Jude Leishmania screening dataset” (2016)

What was measured:
Format in all cases: functional
[1] = biological target: Solute carrier family 2, facilitated glucose transporter member 1 (Homo sapiens) (UniProt P11166); experiment: ST_JUDE_LEISH: Cytotoxicity at 2uM final concentration against transgenic Leishmania Mexicana promastigotes LmGLUT1 that are glucose transport deficient and complemented with the human glucose transporter GLUT1. Activity is measured by DNA content using SYBR green in vitro
[2] = biological target: Hexose transporter 1 (Plasmodium falciparum) (UniProt O97467); experiment: ST_JUDE_LEISH: Cytotoxicity at 2uM final concentration against transgenic Leishmania Mexicana promastigotes LmPfHT that are glucose transport deficient and complemented with the Plasmodium falciparum hexose transporter. Activity is measured by DNA content using SYBR green in vitro
[3] = biological target: Glucose transporter (Leishmania mexicana) (UniProt O61059); experiment: ST_JUDE_LEISH: Cytotoxicity at 2uM final concentration against transgenic Leishmania Mexicana promastigotes LmGT2 that are glucose transport deficient and complemented with the L. Mexicana glucose transporter 2. Activity is measured by DNA content using SYBR green in vitro

Solute carrier family 2, facilitated glucose transporter member 1 (Homo sapiens), sequence (P11166 whole entry): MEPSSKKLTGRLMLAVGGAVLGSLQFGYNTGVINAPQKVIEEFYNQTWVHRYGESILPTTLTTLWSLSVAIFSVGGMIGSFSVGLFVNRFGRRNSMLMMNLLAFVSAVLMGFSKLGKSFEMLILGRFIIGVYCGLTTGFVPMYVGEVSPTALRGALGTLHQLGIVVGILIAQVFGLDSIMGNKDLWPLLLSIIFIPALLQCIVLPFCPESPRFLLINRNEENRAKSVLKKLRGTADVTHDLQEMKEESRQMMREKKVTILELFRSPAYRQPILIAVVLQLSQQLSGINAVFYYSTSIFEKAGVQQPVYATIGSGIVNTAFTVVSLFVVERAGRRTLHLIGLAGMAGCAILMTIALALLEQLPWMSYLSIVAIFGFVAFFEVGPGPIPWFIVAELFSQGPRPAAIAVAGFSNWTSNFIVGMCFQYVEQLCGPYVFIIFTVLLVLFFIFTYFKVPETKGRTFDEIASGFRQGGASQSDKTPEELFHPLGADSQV

Row | Compound | inhibition [1] [%] | inhibition [2] [%] | inhibition [3] [%]
1 | O=[N+]([O-])c1ccc(-n2nc(-c3cccnc3)n(Cc3ccco3)c2=S)c(Cl)c1 | 1.31 | -1.09 | 
2 | CS(=O)(=O)N(c1ccccc1)c1cc(C(=O)N[C@@H](Cc2ccccc2)[C@H](O)CNC2CC2)cc(N2CCCC2=O)c1 | 4.45 | 5.62 | 4.38
3 | CN1CCN(CCCN(Cc2cccc(-c3ccc(CNCCc4ccccc4)cc3)c2)C(=O)Nc2ccccc2)CC1 | 2.48 | 7.14 | 1.35
4 | CN(C(=O)/C=C/c1cc(C(F)(F)F)ccc1F)C1CCN(CCCCCNC(=O)/C=C/c2ccc(Cl)c(Cl)c2)CC1 | 3.67 | 3.45 | 2.56
5 | CCNCc1ccc(-c2cc3ncnc(Nc4ccc(OCc5cccc(F)c5)c(Cl)c4)c3s2)[nH]1 | -0.88 | -3.14 | 3.41
6 | COc1ccc(Nc2ncc(OC)c(Nc3ccccc3C(N)=O)n2)cc1N1CCN(C)CC1 | 17.6 | 21.9 | 7.83
7 | CCCC(C)NC(=O)/C=C/c1ccccc1-c1cccc(OC)c1 (centres undefined) | -0.91 | -0.01 | 
8 | CN(C)C(=O)c1cc(CNCc2ccccc2)ccc1-c1cccc(CNCc2ccc(-c3ccccc3)cc2)c1 | 0.97 | 3.85 | 3.02
9 | N=C(N)NN=C1C=Cc2cccc3cccc1c23 | -1.8 | 2.26 | -2.92
10 | Cc1ccc(NC(=O)N2CCCN(CCCCCNC(=O)/C=C/c3ccc(Cl)c(Cl)c3)CC2)cc1 | -1.97 | -0.68 | 
11 | Fc1ccc2[nH]c(-c3ccc(-c4ccc(CNCC5CCCO5)cc4)s3)nc2c1 (centres undefined) | 11.9 | 9.33 | 11
12 | CCCCCCNc1c2ccccc2nc2ccccc12 | 4.99 | 9.27 | 3.25
13 | CC(C)c1ccc(CN2CCC(CNC(=O)c3cc(-c4cccc(F)c4)cs3)C2)cc1 (centres undefined) | 0.2 | -1.08 | 
14 | COc1ccccc1N1CCN(C(C(=O)NCc2ccc3c(c2)OCO3)c2ccc(C)cc2)CC1 (centres undefined) | -0.94 | -0.2 | 
15 | CC(=O)Nc1ccc(CN2Cc3ccc(NC(=O)Nc4ccc(Oc5ccccc5)cc4)cc3C2)s1 | 1.61 | -0.21 | 1.94
16 | c1ccc(-c2cccc(-c3ccccn3)n2)nc1 | 3.92 | 2.46 | 2.49
17 | COC(=O)Cc1ccc(N)c2ccccc12 | -0.85 | -0.46 | -2.13
18 | C[C@H](Cc1ccc(S(=O)(=O)c2ccc(C[C@@H](C)NC[C@H](O)c3cccc(Cl)c3)cc2)cc1)NC[C@H](O)c1cccc(Cl)c1 | 2.7 | 4 | 2.18
19 | CC(=O)Nc1ccc(C(=O)Nc2cccc(-c3cccc(-c4nc5cc(F)ccc5[nH]4)c3)c2)cn1 | 7.97 | 10.8 | 3.74
20 | COc1cc(NC(=O)N2CCc3cc(OC)c(OCCN4CCCCC4)cc32)cc(C(F)(F)F)c1 | 12.9 | 12.7 | 9.77
21 | O=C(Nc1ccccc1)Nc1cccc(-c2cccc(-c3nc4cc(F)ccc4[nH]3)c2)c1 | 2.45 | 2.61 | 1.59
22 | CCCC(CNCc1cccc(OCC)c1)CNc1cc(=O)c2ccccc2[nH]1 (centres undefined) | -0.5 | -0.45 | 
23 | Cc1ccc2[nH]c(C)cc(=NN=Cc3cccc(Cl)c3)c2c1 | 2.87 | 0.92 | 2.31
24 | CN1CCN(CCCN(Cc2csc(-c3ccc(CNCc4ccccc4)cc3)n2)S(=O)(=O)c2ccc(F)cc2)CC1 | 14.9 | 17.1 | 10.1

Row | Compound | inhibition [1] [%] | inhibition [2] [%] | inhibition [3] [%]
25 | O=C(Nc1cccc(CN2CCCN(Cc3cccc(O)c3)CC2)c1)c1cc2ccccc2s1 | -0.14 | -0.1 | 
26 | CN(C)CCOc1cc(NC(=O)Nc2ccc(Oc3ccccc3)cc2)ccc1I | 1.79 | 1.64 | -1.47
27 | CCCOc1ccc2ccccc2c1CNCCCCCCNCc1c(OCCC)ccc2ccccc12 | 2.66 | 1.04 | -1.19
28 | Cc1[nH]c(C)c(-c2ccc(OCc3ccc(F)cc3)cc2)c(=O)c1Br | 0.17 | -1.87 | -1.56
29 | O=C(NCC(=O)N1CCC[C@H]1C(=O)O)[C@@H](Cc1ccccc1)NC(=O)[C@@H]1CCCN1C(=O)CCCc1ccc(O)cc1 | -2.68 |  | 
30 | C=CCOc1ccc(Cc2cnc(N)nc2N)cc1CCC | 3.94 | 4.62 | 1.19
31 | COc1cc(NC(=O)/C=C/c2ccc(-c3ccccc3)cc2)ccc1OCCN(C(C)C)C(C)C | 60.5 | 55.8 | 23.4
32 | CC(C)(C)c1ccc(N2C(N)=NC(N)=NC2(C)C)cc1 | -0.57 | 0.01 | 1.34
33 | Cc1ccc(NC(=O)N2CCCN(CCCCCNC(=O)/C=C/c3ccc(Cl)c(Cl)c3)CC2)cc1C | -0.69 | -1.17 | 
34 | CCN1CCC(N(Cc2ccc(-c3ccc(C(F)(F)F)cc3)cc2)C(=O)Cn2c(CCc3cccc(F)c3F)cc(=O)c3ccc(OCc4ccccc4)cc32)CC1 | 3.79 | 3.24 | 3.52
35 | c1cc(CNCCc2ccncc2)cc(-c2ccc(-c3nc4ccccc4[nH]3)s2)c1 | 0.32 | -0.86 | -0.99
36 | N=C(N)NN=CC(=O)Nc1cc([N+](=O)[O-])cc([N+](=O)[O-])c1 | 8.23 | 7.12 | 6.66
37 | CC(NCCc1cccc(Cl)c1)C(O)c1ccc(OCCCCCCOc2ccc(C(O)C(C)NCCc3cccc(Cl)c3)cc2)cc1 (centres undefined) | 38.2 | 69.9 | 24.4
38 | O=C(/C=C/c1ccc(Cl)c(Cl)c1)NCCCCCN1CCC(NC(=O)Nc2cccc(C(F)(F)F)c2)CC1 | -1.91 | -0.93 | 
39 | COc1ccc(C(=O)N2CCC3(CC2)C(=O)N(CC(=O)NC2CCCCC2)CN3c2ccccc2)c(OC)c1 | 3.74 | 3.6 | 4.38
40 | COc1nc2c(N3CCN(CCNCc4ccc5c(n4)NC(=O)CO5)CC3)ccnc2cc1F | 4.21 | 2.44 | 0.39
41 | COc1ccc(CNc2ccnc(-n3cnc4cc(C)c(C)cc43)n2)cc1Cl | 4.37 | 3.69 | 2.53
42 | CCNc1cc(C(=O)N[C@@H](Cc2ccccc2)[C@H](O)CNCCc2cc(OC)cc(OC)c2)cc(N2CCCCS2(=O)=O)c1 | 7.06 | 4.2 | 10
43 | C[C@H]1CN(Cc2cccc(-c3cc(CNC(=O)c4cccc(CC5CCN(C)CC5)c4)ccc3F)c2)CCN1C | 0.87 | 0.27 | -3.42
44 | FC(F)(F)c1ccc2[nH]c(-c3ccc(-c4cccc(CN5CCN(CCN6CCOCC6)CC5)c4)cc3)nc2c1 | 1.77 | 3.69 | 2.25
45 | CCC(C)NS(=O)(=O)c1ccc2nc(Nc3ccc(C)cc3)n(C3CCCCC3)c2c1 (centres undefined) | 5.26 | 4.02 | 3.35
46 | CC1CCC(NC(=O)c2nn(-c3ccc(Cl)cc3)c(=O)c3ccccc23)CC1 (centres undefined) | 1.52 | 1.39 | -0.26
47 | COc1cc(CCNc2nc(NCc3cccc4ccccc34)nc(N3CCC(N)CC3)n2)ccc1O | 5.69 | 4.98 | 2.74
48 | O=[N+]([O-])c1ccc(C(O)CNCCc2ccccc2)cc1OCc1ccccc1 (centres undefined) | 14.1 | 14 | 15

Row | Compound | inhibition [1] [%] | inhibition [2] [%] | inhibition [3] [%]
49 | NCCC(=O)Nc1ccc(-c2cnc3[nH]cc(-c4ccc(C(=O)O)cc4)c3c2)cn1 | 1.05 | 1.74 | 0.13
50 | O=C(Nc1ccc2c(c1)OCO2)c1cc(-c2cccnc2)cnc1NCc1ccc2c(c1)OCO2 | 0.99 | 0.19 | 2.1
51 | CN(C)C(=O)c1cccc(COc2ccc(N3C(N)=NC(N)=NC3(C)C)cc2Cl)c1 | 1.73 | 1.77 | -0.58
52 | O=C(O)c1ccc(-c2cnc3ccc(NC4CCC(O)CC4)nn23)cc1 (centres undefined) | 0.42 | 0.39 | -0.34
53 | CCOC(=O)C1CCN(CCCNC(=O)/C(=C/C=C/c2cc3cc(Cl)c(Cl)cc3[nH]2)OC)CC1 | -1.12 | 4.1 | 0.42
54 | CCOc1cc(C(=O)NCCCN2CCN(c3cccc(Cl)c3)CC2)ccc1-c1nc2cc(Cl)c(F)cc2[nH]1 | -0.54 | -0.11 | -0.18
55 | COc1ccc2nccc([C@@H](O)CN3CCC(NC(=O)C(c4cc5ccccc5o4)N4CCC(Cc5ccccc5)CC4)CC3)c2c1 (some centres undefined) | 5.02 | 3.03 | 2.23
56 | Cc1cccc(Nc2nc(NCCCCN)nc3cc[nH]c(=O)c23)c1 | 6.92 | 6.97 | 4.49
57 | COC(=O)c1cccc(N2CCN(CCCNC(=O)/C(=C/C=C/c3cc4cc(Cl)c(Cl)cc4[nH]3)OC)CC2)c1 | 2.24 | 0.95 | -1.57
58 | CC(C)(CNCc1ccc(C(F)(F)F)cc1)c1nc(-c2ccc(Cl)c(O)c2)c(-c2ccncc2)[nH]1 | 0.52 | -0.09 | 0.02
59 | CCc1cc(COc2ccc(CNCCC(C)C)cc2I)c(OCc2ccccc2)c(COc2ccc(CNCCC(C)C)cc2I)c1 | -0.25 | -3.29 | 3.76
60 | CNC(=O)c1cnc(Nc2ccc(N3CCN(C)CC3)cc2)nc1Nc1cccc(OC(C)C)c1 | 3.75 | 1.38 | -7.72
61 | COc1cccc(CCc2c(CCNCCCCCCNCCc3ccccc3)ccc(OC)c2OC)c1 | 93 | 102 | 106
62 | COc1ccc2[nH]ccc(=NN=Cc3ccccc3Cl)c2c1 | 7.36 | 12.6 | 2.03
63 | O=C(Nc1cccc(-c2ccc(-c3nc4cc(F)ccc4[nH]3)s2)c1)c1cccnc1 | 5.68 | 4.85 | 3.13
64 | CCCCCC(C)C(C)c1cc(O)c2c(c1)OC(C)(C)CC2(O)c1ccccn1 (centres undefined) | 1.35 | 2.79 | 3.05
65 | COc1cccc(CNC(=O)c2ccnc(-c3cccc(CN(C)C4CCN(C)CC4)c3)c2)c1 | -0.04 | -0.18 | 1.78
66 | O=C(Nc1cc(C(F)(F)F)ccc1-n1cncn1)C1(c2ccccc2)CC1 | -1.28 | -1.95 | 0.27
67 | CC(C)c1ccc(NC(=O)c2ccc(CN3CCCN(Cc4cccc(Cl)c4)CC3)cc2)cc1 | 0.69 | 1.46 | 1.59
68 | Cc1noc(C)c1-c1cccc(CNCc2ccc(-c3ccc(-c4nc5cc(C(F)(F)F)ccc5[nH]4)cc3)cc2)c1 | 5.36 | 4.54 | 4.2
69 | Cc1cc(N[C@@H](Cc2ccccc2)C(=O)NCc2cccc(F)c2)nc(NCCOc2ccccc2)n1 | 4.2 | -1.41 | -0.15
70 | Oc1ccccc1CNCC12CC3CC(CC(C3)C1)C2 | 3.18 | 2.08 | 2.13
